# Measurements taken from PubChem BioAssay (NCI).
# The panel holds about 79,000 compounds, 15% with a hit somewhere; the sample as a whole holds those more often. Unmarked numbers belong to inactive results. Active and inactive are the calls of the source. Cut-off read from the data, not from the text of the source: active = growth inhibition above about 70%; inactive = the rest.
# Columns and labels:
# [1] = NCI Yeast Anticancer Drug Screen. Data for the rad52 strain (AID 147);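 note: 0% = growth of vehicle-treated control cultures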; details: S. cerevisiae rad52 mutant growth inhibition, active compounds read high
# Method in brief: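 Compounds are applied to a genetically defined yeast strain lacking normal DNA damage repair, and inhibition of growth is expressed relative to cultures given vehicle only.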
# [2] = NCI Yeast Anticancer Drug Screen. Data for the wt1 strain (AID 149);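 note: 0% = growth of vehicle-treated wt1 cultures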; details: S. cerevisiae wt1 strain (SPY 50644) growth inhibition, active compounds read high
# Method in brief: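 Each compound is tested on wt1 yeast and the loss of growth versus vehicle gives the inhibition value.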
# [3] = NCI Yeast Anticancer Drug Screen. Data for the rad50EPP+ strain (AID 151);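 note: 0% = growth of vehicle-treated control cultures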; details: S. cerevisiae rad50 mutant strain, active compounds read high
# Method in brief: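 Compounds were applied to the rad50EPP+ yeast strain, which bears a defined DNA repair alteration, and growth inhibition was determined relative to vehicle-treated cultures.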
# [4] = NCI Yeast Anticancer Drug Screen. Data for the mgt1 strain (AID 153); details: S. cerevisiae mgt1 mutant growth inhibition, active compounds read high
# Method in brief: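 Strain: mgt1 yeast, one of a set carrying defined DNA damage repair or cell cycle control alterations. Compound-treated growth compared with vehicle.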
# [5] = NCI Yeast Anticancer Drug Screen. Data for the rad50 strain (AID 155);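 note: 0% = growth of vehicle-only cultures of the same strain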; details: S. cerevisiae rad50 strain growth inhibition, active compounds read high
# Method in brief: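 Vehicle-treated cultures provide the reference for the growth inhibition reported for compound-exposed, repair-deficient yeast.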
# [6] = NCI Yeast Anticancer Drug Screen. Data for the mec2-1 strain (AID 157); details: S. cerevisiae mec2-1 strain, active compounds read high
# Method in brief: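 Strain: mec2-1 (DNA repair/cell cycle alteration). Compound exposure, then growth measured; inhibition expressed relative to vehicle.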
# [7] = NCI Yeast Anticancer Drug Screen. Data for the rad14 strain (AID 159);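 note: 0% = growth of vehicle-treated control cultures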; details: S. cerevisiae rad14 strain growth inhibition, active compounds read high
# Method in brief: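 Inhibition of growth is reported for a repair-deficient yeast mutant following compound treatment, calculated relative to cultures that received vehicle.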
# [8] = NCI Yeast Anticancer Drug Screen. Data for the sgs1 mgt1 strain (AID 161);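 note: 0% = growth of cultures given vehicle only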; details: S. cerevisiae sgs1 mgt1 strain, active compounds read high
# Method in brief: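 Test agents were incubated with a DNA-repair-mutant yeast strain. Growth was then read and compared against vehicle-treated controls.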
# [9] = NCI Yeast Anticancer Drug Screen. Data for the CLN2oe strain (AID 163);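 note: 0% = growth of vehicle-only control cultures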; details: S. cerevisiae CLN2oe strain, active compounds read high
# Method in brief: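 Growth of a genetically modified yeast strain is measured after compound exposure and compared with cultures given vehicle alone.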
# [10] = NCI Yeast Anticancer Drug Screen. Data for the cln2 rad14 strain (AID 165);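 note: 0% = growth equal to vehicle treated cultures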; details: S. cerevisiae cln2 rad14 strain, active compounds read high
# Method in brief: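 Compounds are applied to the cln2 rad14 yeast strain, and growth is then compared with that of vehicle-treated cultures to give inhibition.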
# [11] = NCI Yeast Anticancer Drug Screen. Data for the bub3 strain (AID 167); details: S. cerevisiae bub3 mutant strain, active compounds read high
# Method in brief: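 Mutant yeast screening strain plus compound; vehicle-treated cultures serve as the 0% inhibition reference.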
# [12] = NCI Yeast Anticancer Drug Screen. Data for the wt2 strain (AID 169); details: S. cerevisiae wt2 strain growth inhibition, active compounds read high
# Method in brief: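 This strain belongs to a panel of yeast strains with defined genetic alterations in DNA damage repair or cell cycle control. Compounds are applied, and growth inhibition is measured against vehicle-treated cultures.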
# [13] = NCI Yeast Anticancer Drug Screen. Data for the sgs1 strain (AID 173);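 note: 0% = growth of vehicle-only control cultures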; details: S. cerevisiae sgs1 mutant, active compounds read high
# Method in brief: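 Growth of a yeast strain bearing a defined genetic alteration is measured after compound treatment. Inhibition is expressed relative to vehicle-only controls.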
# [14] = NCI Yeast Anticancer Drug Screen. Data for the mlh1 rad18 strain (AID 175); details: S. cerevisiae mlh1 rad18 strain growth inhibition, active compounds read high
# Method in brief: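 Read-out is yeast growth inhibition, calculated against vehicle-only controls. The compound was applied to a strain engineered with DNA damage repair alterations.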
# [15] = NCI Yeast Anticancer Drug Screen. Data for the rad18 strain (AID 177); details: S. cerevisiae rad18 mutant growth inhibition, active compounds read high
# Method in brief: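 Growth of the mutant yeast strain after compound exposure, normalised to vehicle-only cultures.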
# [16] = NCI Yeast Anticancer Drug Screen. Data for the mlh1 strain (AID 171);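 note: 0% = growth of vehicle-treated control cultures of the same strain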; details: S. cerevisiae mlh1 strain growth inhibition, active compounds read high
# Method in brief: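 Growth of the mutant yeast strain after compound exposure, expressed as inhibition relative to vehicle-only controls.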
# [17] = at 5.0 µM (retest, dose inferred, filed as 0.5)
# [18] = at 50.0 µM (retest, dose inferred, filed as 5.0)
compound,measurement,setting,value
CCC(=O)Nc1ccc(N=NN(C)C)cc1,growth inhibition,[1]; at 1.2 µM,-9%
same,growth inhibition,[1]; at 3.7 µM,-12%
same,growth inhibition,[1]; at 11.0 µM,-13%
same,growth inhibition,[1]; at 33.0 µM,87% (active)
same,growth inhibition,[1]; at 100.0 µM,99% (active)
same,growth inhibition,[2]; at 1.2 µM,-1%
same,growth inhibition,[2]; at 3.7 µM,2%
same,growth inhibition,[2]; at 11.0 µM,3%
same,growth inhibition,[2]; at 33.0 µM,47%
same,growth inhibition,[2]; at 100.0 µM,99% (active)
same,growth inhibition,[3]; at 1.2 µM,-10%
same,growth inhibition,[3]; at 3.7 µM,-30%
same,growth inhibition,[3]; at 11.0 µM,-21%
same,growth inhibition,[3]; at 33.0 µM,65%
same,growth inhibition,[3]; at 100.0 µM,99% (active)
same,growth inhibition,[4]; at 1.2 µM,-2%
same,growth inhibition,[4]; at 3.7 µM,-9%
same,growth inhibition,[4]; at 11.0 µM,-5%
same,growth inhibition,[4]; at 33.0 µM,-9%
same,growth inhibition,[4]; at 100.0 µM,45%
same,growth inhibition,[5]; at 1.2 µM,-61%
same,growth inhibition,[5]; at 3.7 µM,-23%
same,growth inhibition,[5]; [17],-146%
same,growth inhibition,[5]; at 11.0 µM,-20%
same,growth inhibition,[5]; at 33.0 µM,24%
same,growth inhibition,[5]; [18],45%
same,growth inhibition,[5]; at 50.0 µM,90.7% (active)
same,growth inhibition,[5]; at 100.0 µM,98% (active)
same,growth inhibition,[6]; at 1.2 µM,-5%
same,growth inhibition,[6]; at 3.7 µM,-5%
same,growth inhibition,[6]; [17],-49%
same,growth inhibition,[6]; at 11.0 µM,-5%
same,growth inhibition,[6]; at 33.0 µM,17%
same,growth inhibition,[6]; [18],95% (active)
same,growth inhibition,[6]; at 50.0 µM,75.2% (active)
same,growth inhibition,[6]; at 100.0 µM,99% (active)
same,growth inhibition,[7]; at 1.2 µM,-3%
same,growth inhibition,[7]; at 3.7 µM,-7%
same,growth inhibition,[7]; at 11.0 µM,-1%
same,growth inhibition,[7]; at 33.0 µM,23%
same,growth inhibition,[7]; at 100.0 µM,99% (active)
same,growth inhibition,[8]; [17],-65%
same,growth inhibition,[8]; [18],37%
same,growth inhibition,[8]; at 50.0 µM,69.9%
same,growth inhibition,[9]; at 1.2 µM,-11%
same,growth inhibition,[9]; at 3.7 µM,-9%
same,growth inhibition,[9]; at 11.0 µM,-11%
same,growth inhibition,[9]; at 33.0 µM,21%
same,growth inhibition,[9]; at 100.0 µM,97% (active)
same,growth inhibition,[10]; [17],-56%
same,growth inhibition,[10]; [18],55%
same,growth inhibition,[10]; at 50.0 µM,48.2%
same,growth inhibition,[11]; at 1.2 µM,-9%
same,growth inhibition,[11]; at 3.7 µM,-8%
same,growth inhibition,[11]; [17],-70%
same,growth inhibition,[11]; at 11.0 µM,-13%
same,growth inhibition,[11]; at 33.0 µM,-11%
same,growth inhibition,[11]; [18],34%
same,growth inhibition,[11]; at 50.0 µM,0.3%
same,growth inhibition,[11]; at 100.0 µM,90% (active)
same,growth inhibition,[12]; at 1.2 µM,0%
same,growth inhibition,[12]; at 3.7 µM,2%
same,growth inhibition,[12]; at 11.0 µM,6%
same,growth inhibition,[12]; at 33.0 µM,73% (active)
same,growth inhibition,[12]; at 100.0 µM,100% (active)
same,growth inhibition,[13]; at 1.2 µM,-13%
same,growth inhibition,[13]; at 3.7 µM,-8%
same,growth inhibition,[13]; at 11.0 µM,2%
same,growth inhibition,[13]; at 33.0 µM,46%
same,growth inhibition,[13]; at 100.0 µM,99% (active)
same,growth inhibition,[14]; [17],-150%
same,growth inhibition,[14]; [18],9%
same,growth inhibition,[14]; at 50.0 µM,50.2%
same,growth inhibition,[15]; at 1.2 µM,-8%
same,growth inhibition,[15]; at 3.7 µM,-10%
same,growth inhibition,[15]; at 11.0 µM,-9%
same,growth inhibition,[15]; at 33.0 µM,69%
same,growth inhibition,[15]; at 100.0 µM,99% (active)
O=C1NC(c2cccc(OCc3ccccc3)c2)Nc2ccccc21 (stereo unspecified),growth inhibition,[1]; at 1.2 µM,16%
same,growth inhibition,[1]; at 3.7 µM,20%
same,growth inhibition,[1]; at 11.0 µM,19%
same,growth inhibition,[1]; at 33.0 µM,14%
same,growth inhibition,[1]; at 100.0 µM,6%
same,growth inhibition,[2]; at 1.2 µM,-10%
same,growth inhibition,[2]; at 3.7 µM,-20%
same,growth inhibition,[2]; at 11.0 µM,-22%
same,growth inhibition,[2]; at 33.0 µM,-26%
same,growth inhibition,[2]; at 100.0 µM,-5%
same,growth inhibition,[3]; at 1.2 µM,-3%
same,growth inhibition,[3]; at 3.7 µM,10%
same,growth inhibition,[3]; at 11.0 µM,0%
same,growth inhibition,[3]; at 33.0 µM,6%
same,growth inhibition,[3]; at 100.0 µM,16%
same,growth inhibition,[4]; at 1.2 µM,-7%
same,growth inhibition,[4]; at 3.7 µM,-19%
same,growth inhibition,[4]; at 11.0 µM,-35%
same,growth inhibition,[4]; at 33.0 µM,-22%
same,growth inhibition,[4]; at 100.0 µM,-51%
same,growth inhibition,[5]; at 1.2 µM,12%
same,growth inhibition,[5]; at 3.7 µM,12%
same,growth inhibition,[5]; [17],49%
same,growth inhibition,[5]; at 11.0 µM,8%
same,growth inhibition,[5]; at 33.0 µM,6%
same,growth inhibition,[5]; [18],81% (active)
same,growth inhibition,[5]; at 50.0 µM,84.3% (active)
same,growth inhibition,[5]; at 100.0 µM,-9%
same,growth inhibition,[6]; at 1.2 µM,13%
same,growth inhibition,[6]; at 3.7 µM,11%
same,growth inhibition,[6]; [17],42%
same,growth inhibition,[6]; at 11.0 µM,6%
same,growth inhibition,[6]; at 33.0 µM,5%
same,growth inhibition,[6]; [18],74% (active)
same,growth inhibition,[6]; at 50.0 µM,77.8% (active)
same,growth inhibition,[6]; at 100.0 µM,0%
same,growth inhibition,[7]; at 1.2 µM,-6%
same,growth inhibition,[7]; at 3.7 µM,-14%
same,growth inhibition,[7]; at 11.0 µM,-11%
same,growth inhibition,[7]; at 33.0 µM,-19%
same,growth inhibition,[7]; at 100.0 µM,-17%
same,growth inhibition,[8]; [17],5%
same,growth inhibition,[8]; [18],35%
same,growth inhibition,[8]; at 50.0 µM,63.9%
same,growth inhibition,[9]; at 1.2 µM,-4%
same,growth inhibition,[9]; at 3.7 µM,-9%
same,growth inhibition,[9]; at 11.0 µM,-5%
same,growth inhibition,[9]; at 33.0 µM,-7%
same,growth inhibition,[9]; at 100.0 µM,1%
same,growth inhibition,[10]; [17],35%
same,growth inhibition,[10]; [18],38%
same,growth inhibition,[10]; at 50.0 µM,32.5%
same,growth inhibition,[11]; at 1.2 µM,6%
same,growth inhibition,[11]; at 3.7 µM,14%
same,growth inhibition,[11]; [17],20%
same,growth inhibition,[11]; at 11.0 µM,8%
same,growth inhibition,[11]; at 33.0 µM,4%
same,growth inhibition,[11]; [18],32%
same,growth inhibition,[11]; at 50.0 µM,67.8%
same,growth inhibition,[11]; at 100.0 µM,1%
same,growth inhibition,[16]; at 1.2 µM,1%
same,growth inhibition,[16]; at 3.7 µM,1%
same,growth inhibition,[16]; at 11.0 µM,5%
same,growth inhibition,[16]; at 33.0 µM,-4%
same,growth inhibition,[16]; at 100.0 µM,-14%
same,growth inhibition,[13]; at 1.2 µM,2%
same,growth inhibition,[13]; at 3.7 µM,0%
same,growth inhibition,[13]; at 11.0 µM,-7%
same,growth inhibition,[13]; at 33.0 µM,-6%
same,growth inhibition,[13]; at 100.0 µM,-14%
same,growth inhibition,[14]; [17],36%
same,growth inhibition,[14]; [18],71% (active)
same,growth inhibition,[14]; at 50.0 µM,65.2%
same,growth inhibition,[15]; at 1.2 µM,-6%
same,growth inhibition,[15]; at 3.7 µM,-18%
same,growth inhibition,[15]; at 11.0 µM,-26%
same,growth inhibition,[15]; at 33.0 µM,-21%
same,growth inhibition,[15]; at 100.0 µM,-37%
